According to publication PMC10812921, “Transcriptional Coactivator BOB1 (OBF1, OCA-B) Modulates the Specificity of DNA Recognition by the POU-Domain Factors OCT1 and OCT2 in a Monomeric Configuration”:

Columns and labels:
POU1 (OCT1 POU domain) = POU1 (OCT1 POU domain) (human, UniProt P14859 260-458); assay: EMSA-SELEX-seq; no BOB1; 20 mM Tris-HCl pH 7.6, 140 mM NaCl, 10% glycerol, 0.5 mM EDTA, 0.05% Triton X-100, 0.1 mg/mL BSA, 0.1 mg/mL poly(dI-dC), 5 mM DTT, room temperature, 20 min; high values mean tight binding; conditions: protein: recombinant; dsDNA, one strand shown
Summary of the method: (§1)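 With or without 28 ng coactivator protein, 30 ng of tagged POU-domain protein was combined with 300 ng of a PCR-amplified double-stranded random 35-nt library in 20 μL Tris–HCl pH 7.6 binding buffer for 20 min at RT. The protein came from E. coli BL21 and had been purified under denaturing conditions and renatured. Four rounds of cutting complex bands from native 6% PAGE, elution and PCR amplification preceded Illumina sequencing. The binding preference figure is the percentage of sequenced 8-mers matching a motif pattern.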

POU2 (OCT2 POU domain) = target: T1, POU2 (OCT2 POU domain) (human, UniProt P09086 175-386); assay: as above; conditions: protein: recombinant; dsDNA, one strand shown
T1 sequence: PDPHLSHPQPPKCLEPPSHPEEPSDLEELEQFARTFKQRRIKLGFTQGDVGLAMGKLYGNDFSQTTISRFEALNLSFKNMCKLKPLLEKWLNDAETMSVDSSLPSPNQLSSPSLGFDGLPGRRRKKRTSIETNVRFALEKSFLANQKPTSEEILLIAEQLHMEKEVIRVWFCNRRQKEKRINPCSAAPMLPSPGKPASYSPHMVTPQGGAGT
Summary of the method: as §1

[1] = target: POU1 (OCT1 POU domain);BOB1 (OBF1, OCA-B) (human;human, UniProt P14859;Q16633 260-458;1-256, |); assay: EMSA-SELEX-seq; with BOB1 (ternary complex band); 20 mM Tris-HCl pH 7.6, 140 mM NaCl, 10% glycerol, 0.5 mM EDTA, 0.05% Triton X-100, 0.1 mg/mL BSA, 0.1 mg/mL poly(dI-dC), 5 mM DTT, room temperature, 20 min; high values mean tight binding; conditions: protein: recombinant;recombinant; copies: 1;1; dsDNA, one strand shown
Summary of the method: as §1

[2] = target: T2, POU2 (OCT2 POU domain);BOB1 (OBF1, OCA-B) (human;human, UniProt P09086;Q16633 175-386;1-256, |); assay: as above; conditions: protein: recombinant;recombinant; copies: 1;1; dsDNA, one strand shown
T2 sequence 1: T1 sequence
T2 sequence 2: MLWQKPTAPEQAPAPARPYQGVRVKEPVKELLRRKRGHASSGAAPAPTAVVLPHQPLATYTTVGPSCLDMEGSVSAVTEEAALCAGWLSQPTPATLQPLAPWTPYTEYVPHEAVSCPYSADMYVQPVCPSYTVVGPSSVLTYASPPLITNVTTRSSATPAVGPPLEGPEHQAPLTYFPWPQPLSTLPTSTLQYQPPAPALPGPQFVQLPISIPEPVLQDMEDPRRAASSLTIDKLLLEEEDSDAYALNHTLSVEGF
Summary of the method: as §1

POU1 (OCT1 POU domain), sequence (P14859 260-458): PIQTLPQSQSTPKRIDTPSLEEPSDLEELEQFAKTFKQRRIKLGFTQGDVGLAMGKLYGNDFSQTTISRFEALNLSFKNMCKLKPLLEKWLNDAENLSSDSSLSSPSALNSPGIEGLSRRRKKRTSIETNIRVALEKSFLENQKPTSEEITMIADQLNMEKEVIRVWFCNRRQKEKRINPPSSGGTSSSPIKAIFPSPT

Sequence	binding signal (POU1 (OCT1 POU domain))	binding signal (POU2 (OCT2 POU domain))	binding signal [1]	binding signal [2]
AAACTAAG	0.0484 % of ANNNNAAN 8-mers	0.0478 % of ANNNNAAN 8-mers	0.0636 % of ANNNNAAN 8-mers	0.052 % of ANNNNAAN 8-mers
AGGGAAAC	0.0648 % of ANNNNAAN 8-mers	0.0518 % of ANNNNAAN 8-mers	0.0991 % of ANNNNAAN 8-mers	0.0413 % of ANNNNAAN 8-mers
ATCCGAAT	0.0542 % of ANNNNAAN 8-mers	0.0748 % of ANNNNAAN 8-mers	0.0496 % of ANNNNAAN 8-mers	0.066 % of ANNNNAAN 8-mers
ATGCGAAT	0.124 % of ANNNNAAN 8-mers	0.165 % of ANNNNAAN 8-mers	0.0901 % of ANNNNAAN 8-mers	0.128 % of ANNNNAAN 8-mers
ACAGCAAG	0.0156 % of ANNNNAAN 8-mers	0.0155 % of ANNNNAAN 8-mers	0.0164 % of ANNNNAAN 8-mers	0.014 % of ANNNNAAN 8-mers
AGTTCAAG	0.0297 % of ANNNNAAN 8-mers	0.0276 % of ANNNNAAN 8-mers	0.0359 % of ANNNNAAN 8-mers	0.0314 % of ANNNNAAN 8-mers
ACAGGAAC	0.0244 % of ANNNNAAN 8-mers	0.0265 % of ANNNNAAN 8-mers	0.0222 % of ANNNNAAN 8-mers	0.0239 % of ANNNNAAN 8-mers
ACACTAAC	0.0137 % of ANNNNAAN 8-mers	0.0132 % of ANNNNAAN 8-mers	0.0117 % of ANNNNAAN 8-mers	0.014 % of ANNNNAAN 8-mers
ACTTAAAA	0.0587 % of ANNNNAAN 8-mers	0.0524 % of ANNNNAAN 8-mers	0.0464 % of ANNNNAAN 8-mers	0.052 % of ANNNNAAN 8-mers
ATACTAAC	0.0347 % of ANNNNAAN 8-mers	0.0293 % of ANNNNAAN 8-mers	0.0304 % of ANNNNAAN 8-mers	0.0396 % of ANNNNAAN 8-mers
ATGAAAAT	0.373 % of ANNNNAAN 8-mers	0.304 % of ANNNNAAN 8-mers	0.619 % of ANNNNAAN 8-mers	0.518 % of ANNNNAAN 8-mers
AGTCAAAG	0.116 % of ANNNNAAN 8-mers	0.0748 % of ANNNNAAN 8-mers	0.187 % of ANNNNAAN 8-mers	0.0966 % of ANNNNAAN 8-mers
AGTTGAAT	0.0927 % of ANNNNAAN 8-mers	0.119 % of ANNNNAAN 8-mers	0.0667 % of ANNNNAAN 8-mers	0.0834 % of ANNNNAAN 8-mers
AGTGCAAC	0.0118 % of ANNNNAAN 8-mers	0.0219 % of ANNNNAAN 8-mers	0.0113 % of ANNNNAAN 8-mers	0.0215 % of ANNNNAAN 8-mers
ACTAAAAG	0.0282 % of ANNNNAAN 8-mers	0.0368 % of ANNNNAAN 8-mers	0.0332 % of ANNNNAAN 8-mers	0.0297 % of ANNNNAAN 8-mers
AGCTAAAA	0.0282 % of ANNNNAAN 8-mers	0.038 % of ANNNNAAN 8-mers	0.0425 % of ANNNNAAN 8-mers	0.0338 % of ANNNNAAN 8-mers

Sequence	binding signal (POU1 (OCT1 POU domain))	binding signal (POU2 (OCT2 POU domain))	binding signal [1]	binding signal [2]
ATAAGAAA	0.1 % of ANNNNAAN 8-mers	0.0955 % of ANNNNAAN 8-mers	0.118 % of ANNNNAAN 8-mers	0.0826 % of ANNNNAAN 8-mers
AGAATAAA	0.161 % of ANNNNAAN 8-mers	0.182 % of ANNNNAAN 8-mers	0.0757 % of ANNNNAAN 8-mers	0.0892 % of ANNNNAAN 8-mers
AAGTTAAA	0.0858 % of ANNNNAAN 8-mers	0.0857 % of ANNNNAAN 8-mers	0.0901 % of ANNNNAAN 8-mers	0.071 % of ANNNNAAN 8-mers
ATGCAAAT	5.32 % of ANNNNAAN 8-mers	5.41 % of ANNNNAAN 8-mers	8.18 % of ANNNNAAN 8-mers	12.6 % of ANNNNAAN 8-mers
ATATCAAC	0.0481 % of ANNNNAAN 8-mers	0.0449 % of ANNNNAAN 8-mers	0.0367 % of ANNNNAAN 8-mers	0.0471 % of ANNNNAAN 8-mers
ATTGTAAA	0.116 % of ANNNNAAN 8-mers	0.106 % of ANNNNAAN 8-mers	0.144 % of ANNNNAAN 8-mers	0.0925 % of ANNNNAAN 8-mers
ACCTGAAT	0.0583 % of ANNNNAAN 8-mers	0.0656 % of ANNNNAAN 8-mers	0.0359 % of ANNNNAAN 8-mers	0.0438 % of ANNNNAAN 8-mers
AAGTAAAG	0.0545 % of ANNNNAAN 8-mers	0.0541 % of ANNNNAAN 8-mers	0.0687 % of ANNNNAAN 8-mers	0.0545 % of ANNNNAAN 8-mers
ATGCTAAA	0.273 % of ANNNNAAN 8-mers	0.293 % of ANNNNAAN 8-mers	0.0691 % of ANNNNAAN 8-mers	0.0817 % of ANNNNAAN 8-mers
ACAAGAAA	0.0366 % of ANNNNAAN 8-mers	0.0437 % of ANNNNAAN 8-mers	0.0386 % of ANNNNAAN 8-mers	0.0322 % of ANNNNAAN 8-mers
AAACCAAA	0.0538 % of ANNNNAAN 8-mers	0.0506 % of ANNNNAAN 8-mers	0.0761 % of ANNNNAAN 8-mers	0.0446 % of ANNNNAAN 8-mers
AGTTGAAA	0.0477 % of ANNNNAAN 8-mers	0.0489 % of ANNNNAAN 8-mers	0.0531 % of ANNNNAAN 8-mers	0.0512 % of ANNNNAAN 8-mers
ACGGTAAC	0.0164 % of ANNNNAAN 8-mers	0.0259 % of ANNNNAAN 8-mers	0.0144 % of ANNNNAAN 8-mers	0.0239 % of ANNNNAAN 8-mers
AACAGAAA	0.042 % of ANNNNAAN 8-mers	0.0409 % of ANNNNAAN 8-mers	0.0355 % of ANNNNAAN 8-mers	0.033 % of ANNNNAAN 8-mers
AGTTGAAG	0.0355 % of ANNNNAAN 8-mers	0.0316 % of ANNNNAAN 8-mers	0.0398 % of ANNNNAAN 8-mers	0.0338 % of ANNNNAAN 8-mers
